# In PubChem BioAssay (NCI):
# The panel holds about 83,000 compounds, 20% with a hit somewhere; the sample as a whole holds those more often.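 Cells were grown in 96-well plates and exposed to the test compound at a single concentration for 48 hours; results are reported as percent growth, with values below 10 considered active.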 Calls of active or inactive are those of the source.
# Test system: HL-60(TB) leukemia
# Experiment: NCI-60 one-dose screen, 48 h (100 = growth as untreated, 0 = no growth, -100 = all killed)
# Conditions: 10 µM unless noted
row,Structure (SMILES),growth
1,CCO/C=N/C1=C(C#N)C(c2ccc(OC)cc2)c2sc3c(CC)cccc3c2O1 (stereo not given),9.99% (active)
2,CCCCN1C(=O)/C(=c2\sc3n(c2=O)C2C(NN=3)N(CC)C(=O)N2CC)c2cc(Cl)ccc21 (stereo not given),51.7% (inactive)
3,CN1CCN(c2nc(-c3cnc4ccccc4n3)cc3ccccc23)CC1,-36.2% (active)
4,CC1(C)[C@@H](O)CC[C@]2(C)[C@H]3CC[C@@H]4[C@H]5[C@H](C(=O)/C=C\c6ccccn6)CC[C@]5(O)CC[C@@]4(C)[C@]3(C)CC[C@@H]12,-24.5% (active)
5,CCN(CC)c1ccc2c(c1)Oc1nc(N)c(C#N)c(N)c1C2Sc1ccc(C)cc1 (stereo not given),-24.4% (active)
6,COc1c(N2CC3CCCNC3C2)c(F)cc2c(=O)c(C(=O)N/N=C/c3c[nH]c4ccccc34)cn(C3CC3)c12 (stereo not given),94.4% (inactive)
7,CC/C(=C/c1c(O)cccc1OC)c1ccc2c(OC)cccc2[o+]1,106% (inactive)
8,Fc1ccccc1/C=C(/C1=NCCN1)n1cnc2ccccc21,94.5% (inactive)
9,Cc1csc(/N=C(N)/N=C(\N)c2cccc(Br)c2)n1,91.3% (inactive)
10,Cc1nc(/N=C(N)/N=C(\N)c2cccc(Br)c2)sc1C,12.4% (inactive)
11,CC(=O)/C(N=Nc1ccc2oc(=O)ccc2c1)=C(\C)O,-15.3% (active)
12,O=C1/C(=C/c2ccc([N+](=O)[O-])cc2)SC(=Nc2ccccc2)N1Nc1ccccc1,25.8% (inactive)
13,CC1=N[C@@H]2CN(C(=O)OC(C)(C)C)C[C@@H]2n2c1cc1ccccc1c2=O,99.9% (inactive)
14,COc1cc2nc(Cl)nc(Nc3cccc(C4=Nc5c(N)nc(N)nc5NC(c5ccc(Cl)cc5)C4)c3)c2cc1OC (stereo not given),-30.3% (active)
15,CN1CCN(c2ccc(Nc3nc(NCCNC(=O)c4ccccc4)c4sccc4n3)cc2)CC1,22.2% (inactive)
16,O=C(CCC(=O)N1CCOCC1)OCCCCCCSc1ccc([N+](=O)[O-])c2nonc12,-45.4% (active)
17,Nc1ccc(-c2nnc(SCc3ccc(O)c4ncccc34)o2)cc1,-5.84% (active)
18,CCc1cc(OC(=O)N2CCN(CCC(C)(COC(C)(C)C)COC(C)(C)C)CC2)ccc1Nc1cc(-c2ccc(-n3cccn3)cc2)[nH]n1,66.5% (inactive)
19,CCc1cc2c(cc1Cl)nc1c(=O)[nH]c(=O)nc-1n2CCOCC(C)C,51.2% (inactive)
20,Cc1ccccc1N1CCN(C2=C(Cl)C(=O)c3ncccc3C2=O)CC1,4.21% (active)
21,COc1ccc(-c2cc(-c3ccc(N4CCOCC4)cc3)n3c(n2)nc2ccccc23)cc1OC,71% (inactive)
22,CC/C(=C(/c1ccc(Cl)cc1)c1ccc(OCCN)cc1)c1ccccc1,43.4% (inactive)
23,COc1ccccc1NC1=C(Cl)C(=O)c2nc(C)ccc2C1=O,-48% (active)
24,Cc1ccc2c(c1)Oc1nc(N)c(C#N)c(N)c1C2Sc1ccc(F)cc1 (stereo not given),-51.7% (active)
25,N#C/C(=C\c1ccc(-c2ccc(Cl)cc2)o1)C(=O)Nc1ncc(Cc2ccc(Br)cc2)s1,50% (inactive)
